# Screen size: about 16,000 compounds; about 2,600 (16%) were called active. Inconclusive results (about 20%) are left out. These entries were drawn from the full list. Values without a mark were called inactive. The call rests on the fitted dose curve; in most records, active means well fitted curve in the direction sought with a large enough effect; inconclusive means small, poorly fitted or top-dose-only effect, or effect the other way; inactive means no such curve, though single readings can be large or run the other way.
# Biological target: Cytochrome P450 2D6 (Homo sapiens) (UniProt P10635)
# Assay: Cytochrome panel assay with activity outcomes
# Conditions: recombinant CYP, pro-luciferin dealkylation, luminescence, p450-cyp2d6; series mostly up to 57.1 µM
# On the % scale 0 is the no-effect control and ±100 the full control effect.
# Chain of Cytochrome P450 2D6 (Homo sapiens) (P10635 whole entry, looked up): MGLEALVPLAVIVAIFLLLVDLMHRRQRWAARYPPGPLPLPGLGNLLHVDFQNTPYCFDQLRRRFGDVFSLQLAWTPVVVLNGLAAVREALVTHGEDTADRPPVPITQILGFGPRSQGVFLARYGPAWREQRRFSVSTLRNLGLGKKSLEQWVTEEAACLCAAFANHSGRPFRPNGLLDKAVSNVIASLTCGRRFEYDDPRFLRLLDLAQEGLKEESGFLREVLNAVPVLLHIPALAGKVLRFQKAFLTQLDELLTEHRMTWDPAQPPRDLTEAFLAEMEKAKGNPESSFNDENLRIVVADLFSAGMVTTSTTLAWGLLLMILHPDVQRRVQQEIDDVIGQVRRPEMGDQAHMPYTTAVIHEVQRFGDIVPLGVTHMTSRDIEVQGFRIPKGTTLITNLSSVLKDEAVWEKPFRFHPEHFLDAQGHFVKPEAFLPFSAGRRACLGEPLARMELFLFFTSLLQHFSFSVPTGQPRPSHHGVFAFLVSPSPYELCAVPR
SMILES,AC50,"activity, negative = inhibition"
O=C(CSc1n[nH]c(-c2ccccc2O)n1)N1CCCc2ccccc21,25.1 µM (active),–
CN1Cc2c(C(=O)OC(C)(C)C)ncn2-c2ccsc2C1=O,inactive,–
COCOc1cc(OC)ccc1C(=O)/C=C\c1ccc2c(c1)OCO2,3.98 µM (active),–
CSc1nc2c(c(=O)[nH]1)C(c1ccncc1)C(C(=O)OC(C)C)=C(C)N2 (stereo unspecified),inactive,–
Cc1cc(NC(=O)c2ccco2)ccc1-n1cnnn1,inactive,–
COC(=O)c1ccc(NC(=S)NC2CCCCC2)cc1,15.8 µM (active),–
O=C(O)/C=C\C(=O)Nc1ccc2c(c1)-c1ccccc1C2,–,8.73% [at 11.4 µM]
COc1ccc(NC(C)=O)cc1NC(=O)CN1CCN(CC(=O)Nc2ccccc2Cl)CC1,inactive,–
Cc1cc(C(=O)N/N=C/c2cccc(OC(=O)c3ccco3)c2)n[nH]1,17.8 µM (active),–
C[C@@H](C(=O)O)c1ccc(C[C@@H]2CCCC2=O)cc1,inactive,–
CC(=O)Nc1ccc(N2C(=O)CC(c3ccccc3)CC2=O)cc1,inactive,–
CCCn1nnc(NC(=O)c2ccc(-c3cccc(Cl)c3)o2)n1,inactive,–
Cc1ccc(-c2ccc(=O)n(CC(=O)NCCN3CCCCC3C)n2)cc1 (stereo unspecified),2 µM (active),–
COc1cccc(CSCC(=O)O)c1,–,14.7% [at 11.4 µM]
CO[C@H]1C[C@@H](O[C@@H]2[C@H](C)[C@H](O[C@@H]3O[C@@H](C)C[C@@H](N(C)C)[C@@H]3O)[C@H](C)C[C@]3(CO3)C(=O)[C@H](C)[C@H](O)[C@H](C)[C@H](C)OC(=O)[C@@H]2C)O[C@@H](C)[C@H]1O,inactive,–
COC(=O)c1ccc(NC(=O)C2CCCCC2C(=O)O)cc1 (stereo unspecified),inactive,–
CN(C)Cc1ccc(O)c(CN(C)C)n1,–,2.9% [at 11.4 µM]
COc1ccc(NC(=O)N(C2CCCCC2)C(C)c2cccnc2)c(OC)c1 (stereo unspecified),inactive,–
CCc1ccc(C(=O)COC(=O)c2cccc(N3C(=O)c4c(C)nc5ccccc5c4C3=O)c2)cc1,inactive,–
CCOC(=O)/C(C(N)=NCCCO)=C(/O)c1ccccc1,inactive,–
CCCC(=O)Nc1nc2nc(-c3ccccc3)cc(-c3ccccc3)n2n1,inactive,–
Oc1ccc2oc3c(c2c1)CCCC3,inactive,–
CC(CO)(CO)Nc1ncnc2ccccc12,–,-4.58% [at 11.4 µM]
O=C(Nc1cc(C(F)(F)F)ccc1-n1cncn1)c1ccc(Br)cc1,inactive,–
COc1ccc(COC(=O)N/N=C2/C[C@@H](O)[C@@H](O)[C@@H]3[C@@H]4C(=O)N([C@@H](C)c5ccccc5)C(=O)[C@H]4CC[C@@H]23)cc1,–,-8.23% [at 11.4 µM]
CCOc1ccc(N(C(C)C(=O)N/N=C(\C)c2cccc(NC(=O)c3ccccc3)c2)S(C)(=O)=O)cc1 (stereo unspecified),inactive,–

SMILES,AC50,"activity, negative = inhibition"
Cc1cc(NC(=O)CSc2nnc(-c3ccccc3)n2Cc2ccco2)no1,inactive,–
CCc1nc(SCC(=O)c2ccc(Cl)s2)c2oc3ccccc3c2n1,inactive,–
OC[C@@H](O)CN1CCN(c2ccccc2)CC1,inactive,–
O=C(Nc1nc2ccccc2n1CCN1CCCCC1)C1CCCCC1,4.47 µM (active),–
C(=Nc1cnc2ccccc2c1)c1ccc2ccccc2n1,–,1.16% [at 11.4 µM]
O=C(c1cc(C(F)(F)F)cc(C(F)(F)F)c1)N1CCC2(CC1)CN(c1ccncc1)C2,inactive,–
Cc1ccc(S(=O)(=O)/N=C2/NC(=O)/C(=C/c3cccnc3)S2)cc1,inactive,–
COc1cccc(C2C(C(=O)c3cc4ccccc4o3)=C(O)C(=O)N2c2cc(C)on2)c1OC (stereo unspecified),inactive,–
Cc1nc(SCC(=O)Nc2c(C)n(C)n(-c3ccccc3)c2=O)nc(C)c1C,inactive,–
C=CCN=C1CC(C)(C)CC(=O)/C1=C(/O)CCC(=O)OC,inactive,–
CC(C)c1cccc2nc3c(c([Si](C)(C)C(C)(C)C)c12)Cn1c-3cccc1=O,inactive,–
CCN1CCN(c2nc(-c3ccccn3)nc3ccccc23)CC1,inactive,–
Cc1noc(C)c1-c1ccc2ncnc(N3CCN(C)CC3)c2c1,inactive,–
Nc1nc2c(c(=O)[nH]1)CN(c1ccc(S(N)(=O)=O)cc1)CN2,–,-2.27% [at 11.4 µM]
CN1c2ccccc2C(C)(C)C12C=Nc1c(cc(N3CCOCC3)c3ccccc13)O2 (stereo unspecified),inactive,–
Cc1nc2c(C)cccn2c1/C(O)=C1\C(=O)C(=O)N(CCN2CCOCC2)C1c1cccs1 (stereo unspecified),inactive,–
NS(=O)(=O)c1ccc(NCc2nc3ccccc3[nH]2)cc1,–,-10.2% [at 11.4 µM]
Cc1cccc(NC(=O)CC2Nc3cccc4cccc(c34)NC2=O)c1 (stereo unspecified),14.1 µM (active),–
CC(=O)NCCNc1cc(-c2ccccc2CN(C)C)ncn1,inactive,–
Cn1c(Oc2ccccc2)c(C=O)c2ccccc21,inactive,–
O=c1ccc(NS(=O)(=O)c2ccc(Cl)cc2)cn1Cc1ccc(Cl)c(Cl)c1,7.94 µM (active),–
CCc1c(C)c2c(C)[nH]nc2oc1=O,inactive,–
CC1CCCCN1c1cc(C#N)c(C#N)cc1[N+](=O)[O-] (stereo unspecified),inactive,–
O=C(Nc1ccccc1N1CCOCC1)c1ccccc1[N+](=O)[O-],inactive,–
CCCCc1cc2ccccc2c(OCCN(C)C)n1,2 µM (active),–
COCc1c(C(N)=O)nnn1-c1nonc1N,inactive,–

SMILES,AC50,"activity, negative = inhibition"
CN(CCc1ccccn1)c1ccc2c(c1)Cc1ccccc1-2,3.16 µM (active),–
CCCCC(=O)Nc1ccc(C(=O)NNC(=O)CCc2ccccc2)cc1,inactive,–
C#CCCCO/N=C1/C[C@@H](O)[C@@H](O)[C@@H]2[C@@H]3C(=O)N(Cc4ccccc4)C(=O)[C@H]3CC[C@@H]12,–,19.7% [at 11.4 µM]
O=C(C[N+]1(c2ccccc2)CCOCC1)c1ccccc1,–,-6.92% [at 11.4 µM]
COC(=O)[C@@]1(Cc2ccc(F)cc2)[C@H]2c3cc(C(=O)N4CCCC4)n(Cc4cccc5ccccc45)c3C[C@H]2CN1C(=O)c1ccccc1,inactive,–
CN1C(=O)NC(c2ccc(O)cc2)C(C(=O)c2cccs2)C1(O)C(F)(F)F (stereo unspecified),inactive,–
O=C(O)CS(=O)c1ccc2c3c(cccc13)C(=O)c1ccccc1-2 (stereo unspecified),–,21.8% [at 11.4 µM]
Cc1c(NC(=S)N/N=C/c2ccc(O)cc2)c(=O)n(-c2ccccc2)n1C,inactive,–
CC1CC(C)CN(C(=O)CNS(=O)(=O)c2ccc(Br)s2)C1 (stereo unspecified),3.16 µM (active),–
CC1=C(C(=O)N2CCCCCC2)C2(CCC(C)CC2)OC1=O (stereo unspecified),inactive,–
c1ccc(Nc2ncncc2-c2ccc3c(c2)OCO3)cc1,12.6 µM (active),–
N#CCCn1c(=O)c(-c2cccc(C#N)c2)nc2cnc(Oc3cccc(Cl)c3)nc21,inactive,–
COc1cccc(Nc2ncc3nc(-c4cccs4)c(=O)n(-c4ccccc4)c3n2)c1,inactive,–
CCOc1cc(/C=N/NC(=O)CN2CCCCC2)ccc1OCc1ccccc1,inactive,–
COc1cc(C(=O)NC(=S)Nc2cccc(-c3cc4ccccc4oc3=O)c2)cc(OC)c1OC,inactive,–
Cc1ccc(OCCCC(=O)N2CCOCC2)cc1,inactive,–
COc1ccc(CNc2ncncc2-c2ccc3c(c2)OCO3)c(OC)c1,0.794 µM (active),–
COc1cccc(/C=N/NC(=O)C(=O)NCc2cccnc2)c1,inactive,–
Cc1ccc(S(=O)(=O)N=Nc2c(O)[nH]c3cc(O)c(C(=O)O)cc23)cc1,–,6.63% [at 11.4 µM]
CCOc1cc(S(=O)(=O)N(Cc2ccccc2)Cc2ccccc2)c(OCC)cc1-n1cnnn1,inactive,–
Cn1c(=O)c2c(nc(NCCNc3nc4c(c(=O)n(C)c(=O)n4C)n3C)n2C)n(C)c1=O,–,14.2% [at 11.4 µM]
CCN(CC)S(=O)(=O)c1cccc(C(=O)N[C@H](C(=O)OCC(=O)NC(=O)NC)C(C)C)c1,inactive,–
COC(=O)C1=C(N)N(c2ccccc2C(F)(F)F)C2=C(C(=O)CCC2)C1c1ccc2c(c1)OCO2 (stereo unspecified),28.2 µM (active),–
CC(C)(C)CC(C)(C)c1ccc(OCOCCOCCO)c(Cc2cc(C(C)(C)CC(C)(C)C)cc(Cc3cc(C(C)(C)CC(C)(C)C)ccc3OCOCCOCCO)c2OCOCCOCCO)c1,–,-8.49% [at 25.6 µM]
O=C(O)/C=C\c1c2ccc(=O)c(O)c-2oc2c(O)c(O)ccc12,–,-4.81% [at 11.4 µM]
O=c1nc(-c2ccccc2)n(-c2ccccc2)c2ncccc12,inactive,–

SMILES,AC50,"activity, negative = inhibition"
O=C(CSc1nc2ccccc2c(=O)n1Cc1ccccc1)NCc1ccco1,inactive,–
Cn1c(=O)n(-c2ccc(Cl)cc2)c(=O)c2c3c(sc21)COC(C)(C)C3,inactive,–
Cc1ccc(-n2ccc(=O)c(-c3ccnc(SCc4cccc(Cl)c4)n3)n2)cc1,inactive,–
CCSc1nc2c(c(=O)[nH]1)C(c1ccncc1)C(C(=O)OC(C)C)=C(C)N2 (stereo unspecified),inactive,–
Cc1ccccc1-c1ccc2ncnc(N3CCN(C)CC3)c2c1,inactive,–
COC(=O)c1[nH]c2cc(OC)ccc2c1NC(=O)c1nonc1C,inactive,–
COc1ccc(-n2c(=O)c(CCc3ccccc3)nc3cnc(N4CCN(C)CC4)nc32)cc1,inactive,–
O=c1c(-c2ccc(Cl)cc2)nc2cnc(N3CCNCC3)nc2n1Cc1cccs1,inactive,–
COc1ccc2c(c1)N(CC[C@H]1CCCCN1C)c1ccccc1S2,0.0501 µM (active),–
CC(C)(CO[C@H]1C[C@H]2CC[C@@]1(C)C2(C)C)[N+](=O)[O-],–,11.9% [at 11.4 µM]
COc1ccc(/C=C/C(=O)Nc2ccccc2C(=O)N2CCCC2)cc1,inactive,–
CC(=O)Nc1ccc2c(c1)/C(=C/c1ccc([N+](C)(C)C)cc1)c1ccccc1-2,–,-4.76% [at 11.4 µM]
CCN1C(=O)C(O)(C2COC(C)(C)CC2=O)c2ccccc21 (stereo unspecified),inactive,–
O=C(NC12CC3CC(CC(C3)C1)C2)N1CCN(c2nc(-c3ccccc3)cs2)CC1,inactive,–
COCCn1c(=O)c(-c2cccs2)nc2cnc(Oc3ccc(OC)cc3)nc21,inactive,–
c1ccc2[nH]c(NC3=NCCC3)nc2c1,inactive,–
Cc1cccc(OCC(=O)N/N=C\C=C\c2ccc3c(c2)OCO3)c1C,inactive,–
COC(=O)c1nn(-c2cccc(C(F)(F)F)c2)c(=O)cc1Sc1ccccn1,inactive,–
N#Cc1ccc(C2=NC(C(F)(F)F)(C(F)(F)F)c3c(n(Cc4ccco4)c(=O)[nH]c3=O)N2)cc1,inactive,–
COc1ccccc1CN(Cc1cc2cc3c(cc2[nH]c1=O)OCCO3)Cc1nnnn1Cc1ccco1,14.1 µM (active),–
COc1ccc(CNc2ccnc(-c3cccnc3)n2)c(OC)c1,10 µM (active),–
CN(C)c1ccc(-c2nc(N(C)C)c3ccccc3n2)cc1,7.94 µM (active),–
O=C(CSc1nnc(-c2ccccn2)n1Cc1ccco1)Nc1ccc2c(c1)OCO2,inactive,–

# Source: PubChem BioAssay AID1851 (National Center for Advancing Translational Sciences (NCATS), 2009)
